# Values joined by “and” are separate entries in the source; they are usually repeats but may differ in a detail not shown here. Equal values may be shown once. Results filed as inconclusive are left out. Unmarked numbers belong to inactive results. Active and inactive are the calls of the source. The call rests on the fitted dose curve; in most records, active means well fitted curve in the direction sought with a large enough effect in the repeat runs; inconclusive means weak or mixed curves; inactive means no such curve, though single readings can be large; an effect the other way counts as inactive or inconclusive.
# Assay: qHTS RealTime-Glo MT Cell Viability Assay in HEK293 cells - 0 hour (AID 1224880); further: top concentration of the series differs between compounds; nearly all actives have a fitted effect of over 45% in size
# Settings: RealTime-Glo luminescence; series mostly up to 76.8 µM; activity change, negative = cytotoxicity: at the top concentration
# Summary of the method: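 Real-time viability in HEK293: signal arises when living cells convert a prosubstrate for NanoLuc in the medium, so luminescence tracks viable cell number. Compound (23 nL, DMSO) added 5 h post-seeding; kinetic reads at 0–40 h, 37 C.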
# On the % scale 0 is the no-effect control and ±100 the full control effect.
SMILES,"activity change, negative = cytotoxicity",Potency
Cc1cc(C(F)(C(F)(F)F)C(F)(F)F)ccc1NC(=O)c1cccc(I)c1C(=O)NC(C)(C)CS(C)(=O)=O,-1.53% [at 35.3 µM],–
O=C(O)COc1nc(Cl)c(Cl)cc1Cl,14%,–
CCN(CC)C(=S)[S-].CCN(CC)C(=S)[S-].[Zn+2],-4.25%,–
CCCCCCCCCCCCCCC(Br)C(=O)O (configuration not stated),-17.5%,–
ClC1=C(Cl)C2(Cl)C3C(Cl)C=CC3C1(Cl)C2(Cl)Cl (configuration not stated),–,inactive
ClCc1ccc(Cl)cc1Cl,15.9%,–
Cc1cc(C(C)(C)c2cc(C)c(O)c(C)c2)cc(C)c1O,-8.29%,–
O=C(CCl)C(Cl)Cl,-3.23%,–
Clc1ccc(CO/N=C(\Cn2ccnc2)c2ccc(Cl)cc2Cl)c(Cl)c1,-4.37% [at 35.3 µM],–
CC(=[OH+])/C=C(/C)[O-].CC(=[OH+])/C=C(\C)[O-].CC(=[OH+])/C=C(\C)[O-].[Al],-7.18%,–
CCC(C)c1cc([N+](=O)[O-])cc([N+](=O)[O-])c1OC(=O)C=C(C)C (configuration not stated),-5.54%,–
CCCCCCCCCCCCCCCC[n+]1ccccc1,–,inactive
C=CCC1=C(C)C(OC(=O)C2C(C=C(C)C)C2(C)C)CC1=O (configuration not stated),-14.8%,–
CC(c1ccc(O)cc1)c1ccc(O)cc1,–,inactive
CC(C)[C@H](C(=O)OC(C#N)c1cccc(Oc2ccccc2)c1)c1ccc(OC(F)F)cc1 (some centres not stated),-4.18%,–
COP(=S)(OC)Oc1cc(Cl)c(Br)cc1Cl,-27.8%,–
CCOP(=S)(OCC)SCCS(=O)(=O)CC,6.35%,–
CS(=O)(=O)c1ccc(C(=O)C2C(=O)CCCC2=O)c([N+](=O)[O-])c1,-1.05%,–
CC[C@H]1C[C@@H]2C[C@H]3c4[nH]c5ccc(OC)cc5c4CCN(C2)[C@@H]13,-4%,–
NC(=O)c1ccc(N)nc1,1.22%,–
CN(C)[C@@H]1C(=O)C(C(N)=O)=C(O)[C@@]2(O)C(=O)C3=C(O)c4c(O)ccc(Cl)c4[C@@](C)(O)[C@H]3C[C@@H]12,-13.2%,–
CCN(CC)c1c([N+](=O)[O-])cc(C(F)(F)F)c(N)c1[N+](=O)[O-],16%,–
N#Cc1c(-c2ccc(Cl)cc2)[nH]c(C(F)(F)F)c1Br,-30%,–
CCCOCC(=Nc1ccc(Cl)cc1C(F)(F)F)n1ccnc1,-0.18%,–
O=C1c2ccccc2C(=O)C1C(=O)C(c1ccccc1)c1ccc(Cl)cc1 (configuration not stated),-19.3%,–
O=C(O)C1C2CCC(O2)C1C(=O)O (configuration not stated),–,inactive

# Assay: A CellTox Green Cytotoxicity Assay to monitor cytotoxicity in HEK293 cells - 32 hour (AID 1224881); further: nearly all actives have a fitted effect of over 40% in size; further: potency means the concentration at half of the fitted maximal effect
# Settings: CellTox Green fluorescence; series mostly up to 76.8 µM; cytotoxicity increase: at the top concentration
# Summary of the method: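 Cells (HEK293, 600/well) and dye reagent are dispensed together. After 5 h at 37 C, 23 nL compound is pinned in. Plates stay at 37 C for 40 h with fluorescence read at 0h, 8h, 16h, 24h, 32h and 40h.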
SMILES,cytotoxicity increase,Potency
Cc1cc(C(F)(C(F)(F)F)C(F)(F)F)ccc1NC(=O)c1cccc(I)c1C(=O)NC(C)(C)CS(C)(=O)=O,-15.8% [at 35.3 µM],–
CCN(CC)C(=S)[S-].CCN(CC)C(=S)[S-].[Zn+2],–,15.4 µM (active)
CCCCCCCCCCCCCCC(Br)C(=O)O (configuration not stated),1.66%,–
O=c1oc2ccccc2c(O)c1Cc1c(O)c2ccccc2oc1=O,-5.66% [at 35.3 µM],–
ClC1=C(Cl)C2(Cl)C3C(Cl)C=CC3C1(Cl)C2(Cl)Cl (configuration not stated),–,55.2 µM (active) and 49 µM (active)
Cc1cc(C(C)(C)c2cc(C)c(O)c(C)c2)cc(C)c1O,24.9%,–
O=C(CCl)C(Cl)Cl,–,27.8 µM (active)
Clc1ccc(CO/N=C(\Cn2ccnc2)c2ccc(Cl)cc2Cl)c(Cl)c1,20.4% [at 35.3 µM],–
O=c1c(C2CC(c3ccc(-c4ccc(Br)cc4)cc3)Cc3ccccc32)c(O)sc2ccccc12 (configuration not stated),-6.79% [at 35.3 µM],–
CC(=[OH+])/C=C(/C)[O-].CC(=[OH+])/C=C(\C)[O-].CC(=[OH+])/C=C(\C)[O-].[Al],-23.6%,–
Clc1ccc(-c2ccc(Cl)c(Cl)c2Cl)c(Cl)c1Cl,10.6%,–
CCC(C)c1cc([N+](=O)[O-])cc([N+](=O)[O-])c1OC(=O)C=C(C)C (configuration not stated),-0.428%,–
S=C(SSC(=S)N1CCCCC1)N1CCCCC1,–,0.107 µM (active)
CCCCCCCCCCCCCCCC[n+]1ccccc1,–,34.2 µM (active) [middle of 4 runs]
Nc1ccc(Cc2ccc(N)c(Cl)c2)cc1Cl,21.6%,–
C=CCC1=C(C)C(OC(=O)C2C(C=C(C)C)C2(C)C)CC1=O (configuration not stated),–,51.9 µM (active)

SMILES,cytotoxicity increase,Potency
Nc1c(Oc2ccccc2)cc(O)c2c1C(=O)c1ccccc1C2=O,4.76% [at 35.3 µM],–
CC(c1ccc(O)cc1)c1ccc(O)cc1,0.844%,–
CC(C)(C)c1ccc(CSc2cnn(C(C)(C)C)c(=O)c2Cl)cc1,16.2%,–
CC(C)[C@H](C(=O)OC(C#N)c1cccc(Oc2ccccc2)c1)c1ccc(OC(F)F)cc1 (some centres not stated),-12.8%,–
COP(=S)(OC)Oc1cc(Cl)c(Br)cc1Cl,-0.118%,–
CCOP(=S)(OCC)SCCS(=O)(=O)CC,-6.61%,–
CS(=O)(=O)c1ccc(C(=O)C2C(=O)CCCC2=O)c([N+](=O)[O-])c1,–,44.4 µM (active)
CC[C@H]1C[C@@H]2C[C@H]3c4[nH]c5ccc(OC)cc5c4CCN(C2)[C@@H]13,-4.83%,–
NC(=O)c1ccc(N)nc1,-1.18%,–
CN(C)[C@@H]1C(=O)C(C(N)=O)=C(O)[C@@]2(O)C(=O)C3=C(O)c4c(O)ccc(Cl)c4[C@@](C)(O)[C@H]3C[C@@H]12,10.9%,–
N#Cc1c(-c2ccc(Cl)cc2)[nH]c(C(F)(F)F)c1Br,–,49 µM (active)
CCCOCC(=Nc1ccc(Cl)cc1C(F)(F)F)n1ccnc1,–,48.9 µM (active)
O=C1c2ccccc2C(=O)C1C(=O)C(c1ccccc1)c1ccc(Cl)cc1 (configuration not stated),18.7%,–
O=C(O)C1C2CCC(O2)C1C(=O)O (configuration not stated),–,inactive
CCCCCCCCc1ccc(O)cc1,–,17.5 µM (active)
